We go through 40 compounds from PubChem BioAssay (NCATS).

Several values for one entry are separate records, joined by “and”; a condition that tells them apart may be missing. Equal entries are not always repeated. Inconclusive results are not listed. A number with no mark means an inactive call. Activity calls are given as the source filed them. The call rests on the fitted dose curve; in most records, active means well fitted inhibition curve with a large enough effect; inconclusive means small, poorly fitted or top-dose-only effect; inactive means flat fitted curve, though single readings scatter.
On the % scale 0 is the no-effect control and ±100 the full control effect; potency means the concentration at half of the fitted maximal effect.

The assay deals with KB-3-1. As to the kind of experiment: Cytotoxic Profiling of Annotated Libraries Using Quantitative High-Throughput Screening (AID 1296008). Further: nearly all actives have a fitted effect of over 60% in size. As to conditions: Five cell lines viability, CellTiter-Glo ATP luminescence, 48-72 h; max response: stronger effect = lower value. From the text:
Cell-based phenotypic screening is a commonly used approach to discover biological pathways, novel drug targets, chemical probes and high-quality hit-to-lead molecules. Many hits identified from high-throughput screening campaign are ruled out through a series of follow-up potency, selectivity/specificity, and cytotoxicity assays. Prioritization of molecules with little or no cytotoxicity for a more in-depth downstream evaluation influence the future direction of projects, so cytotoxicity profiling of the screening libraries at early stage is essential for increasing the likelihood of candidate success. […] For the annotated library, we also examined the primary targets and mechanistic pathways regularly associated with cell death. To our knowledge, this is the first study to use high-throughput screening to profile large libraries for cytotoxicity assessment in both normal and cancer cell lines. In summary, the results generated here constitutes a valuable resource for the scientific community and provides insight on identifying cytotoxic compounds with particular mechanisms of action, and prioritizing compounds with suitable cytotoxicity profile for further evaluation.
A pintool (Kalypsys) was used to transfer 23 nL of compound solution to the 1536-well assay plates. After 48 or 72 hr incubation at 37 degree Celsius, 5% CO2 and 95% humidity, 2.5 uL of CellTiter-Glo (Promega) was dispensed into each well using a dispenser (Aspect Automation, St. Paul, MN) with solenoid valves (Lee Valves, Westbrook CT). Plates were left at room temperature for 10 min before imaging the ATP-coupled luminescence using a ViewLux microplate imager (PerkinElmer, Waltham, MA).
Background: Cellular ATP, detected with luciferase, serves as a proxy for viable cell number.
Take `O=C(CC1NCCC[C@H]1O)Cn1cnc2cc(Br)c(Cl)cc2c1=O` (stereo not given in full): the max response was -10.5%.

As for `COCC(C(=O)OC1CC2CCC(C1)N2C)c1ccccc1` (stereo not given), the compound was called inactive.

Turning to `C[C@]12CC[C@H]3[C@@H](CCC4=C/C(=N/OCC(=O)O)CC[C@@]43C)[C@@H]1CC[C@@H]2O`, the compound was classed as inactive.

Take `CN(Cc1cccc(-c2ccncc2)c1)C(=O)Oc1ccc(-c2ccc(C(N)=O)cc2)cc1`: the max response is 1.21%.

For the compound `Clc1ccc([C@]23CNC[C@H]2C3)cc1Cl`, the max response was -2.06%.

Consider `Oc1ccc2c3c1O[C@H]1c4[nH]c5c(N=C=S)cccc5c4C[C@@]4(O)[C@@H](C2)N(CC2CC2)CC[C@]314`, for which the max response was -18.9%.

`C1CN(P2(N3CC3)=NP(N3CC3)(N3CC3)=NP(N3CC3)(N3CC3)=N2)CCO1` (stereo not given): the max response was 42.2%.

As for `CN1CCc2cc3c(cc2C1C1OC(=O)c2c1ccc1c2OCO1)OCO3` (stereo not given), the max response was -4.22%.

With `CC1=CC2/C=C(\C)CCCC(O)/C=C/C(=O)OC23C(=O)NC(CC(C)C)C3C1C` (stereo not given), the compound was classed as inactive.

Take `COC1CC(O[C@H]2CC[C@@]3(C)C(CCC4C3CC[C@]3(C)[C@@H](C5=CC(=O)OC5)CC[C@]43O)C2)OC(C)C1O` (stereo not given in full): the Potency was 159 nM (active).

As to `Cc1cccc(NC(=O)N[C@H]2CN(C)c3ccccc3C(c3ccccc3)=N2)c1`, the max response was 6.39%.

With `CN[C@@]1(c2ccccc2Cl)CCCCC1=O`, the max response is -16.7%.

Turning to `O=C(N1CCCCC1Cc1ccccc1)n1cc(-c2ccc(-c3ccccc3)cc2)nn1` (stereo not given), the max response was -19%.

Turning to `CC(=O)NCCCOc1ccc(C(=O)N2CCC(N3C(=O)CCc4ccccc43)CC2)cc1`, the max response was 5.83%.

In the case of `c1cncc(OC[C@@H]2CCN2)c1`, the max response was -3.57%.

As to `CC(=O)O[C@H]1C[C@H](O[C@H]2[C@@H](O)C[C@H](O[C@H]3[C@@H](O)C[C@H](OC4CC[C@@]5(C)C(CC[C@@H]6[C@@H]5CC[C@]5(C)[C@@H](C7=CC(=O)OC7)[C@@H](O)C[C@]65O)C4)O[C@@H]3C)O[C@@H]2C)O[C@H](C)[C@H]1O[C@@H]1O[C@H](CO)[C@@H](O)[C@H](O)[C@H]1O` (stereo not given in full), the Potency was 1300 nM (active).

In the case of `COC(=O)CC1CC2(C(=O)c3c(O)cccc3C2(O)C(=O)OC)C(C)O1` (stereo not given), the max response was 3.88%.

`CNC(=O)c1cc(C#N)cc(C)c1NC(=O)c1cc(Br)nn1-c1ncccc1Cl`: the max response was -25.7%.

For the compound `C=C(CO)C(=O)O[C@H]1CC(=C)[C@@H]2C[C@H](O)C(=C)[C@@H]2[C@H]2OC(=O)C(=C)[C@@H]21`, the outcome was inactive.

For `O=C(O)CCCO`, the max response is 4.02%.

Regarding `N#Cc1ccccc1-c1cc(-c2ccccn2)cn(-c2ccccc2)c1=O`, the max response was -4.86%.

Take `CC(C)(O)/C=C/C(=O)[C@](C)(O)[C@H]1[C@H](O)C[C@@]2(C)[C@@H]3CC=C4[C@@H](C[C@H](O)C(=O)C4(C)C)[C@]3(C)C(=O)C[C@]12C`: the Potency was 448 nM (active).

In the case of `C[C@@H]1C[C@@H](O)[C@]2(O)O[C@@H]3C[C@@]4(C=O)C(CC[C@@H]5C4CC[C@]4(C)[C@@H](C6=CC(=O)OC6)CC[C@]54O)C[C@H]3O[C@@H]2O1` (stereo not given in full), the Potency is 100 nM (active).

Regarding `CC(O)(c1ccccc1)C(Cc1ccc(Cl)cc1)n1cncn1` (stereo not given), the max response was -4.41%.

In the case of `C/C=C(\C)C(=O)OC1C2C3(C)CCC(OC4CC(OC)C(OC5OC(C)C(O)C(OC)C5O)C(C)O4)CC3CCC23OC32CCC(C(C)=O)C2(C)C1OC(=O)/C(C)=C/C` (stereo not given), the max response is -21.8%.

Regarding `CNc1ccc2oc(C[C@H]3O[C@@]4(CC[C@H]3C)O[C@H](C(C)C(=O)c3ccc[nH]3)[C@H](C)C[C@H]4C)nc2c1C(=O)O` (stereo not given in full), the Potency was 2310 nM (active).

Take `COC1(C[S@@](=O)c2ccccc2)CCN(CCc2c[nH]c3ccc(F)cc23)CC1`: the max response was 6.86%.

Regarding `C=CCN1CC[C@]23c4c5ccc(O)c4O[C@H]2[C@@H](O)CC[C@@]3(O)[C@H]1C5`, the max response was 3.34%.

In the case of `C[C@]12CC[C@H](O)C[C@H]1CC[C@@H]1[C@@H]2[C@H](O)C(=O)[C@]2(C)[C@@H](c3ccc(=O)oc3)CC[C@]12O`, the Potency was 46.1 nM (active).

For the compound `OCCN(CCO)CCO`, the max response is 0.954%.

With `O=Cc1ccccc1`, the max response was -11.1% and 0.83%.

Take `C[C@@H]1[C@H](O)[C@@H](C)/C=C/C=C/CC/C=C/C=C/C=C/C=C/[C@H](O[C@H]2O[C@@H](C)[C@H](O)[C@@H](N)[C@H]2O)C[C@@H]2O[C@](O)(C[C@@H](O)[C@H](O)CC[C@@H](O)C[C@@H](O)C[C@@H](O)CC(=O)O[C@H]1C)C[C@H](O)[C@H]2C(=O)O`: the compound was classed as inactive.

For `CN=C(NS(=O)(=O)c1ccc(Cl)cc1)N1C[C@H](c2ccccc2)C(c2ccc(Cl)cc2)=N1`, the max response is -19.1%.

Regarding `COC(=O)C1=COC(C)C2CN3CCC4(C(=O)Nc5ccccc54)C3CC12` (stereo not given), the max response was -8.2%.

Consider `COC(=O)C12C(=O)C(C)(O)C(=O)C1(C)C(C)=CC1C3(C=O)CCC(OC(C)=O)C(C)(C)C3CCC12C` (stereo not given), for which the max response was 6.36%.

With `C[C@@H](N)C(=O)c1ccccc1`, the max response is 2.24%.

`N#CC(O[C@@H]1O[C@H](CO)[C@@H](O)[C@H](O)[C@H]1O)c1ccccc1` (stereo not given in full): the max response is 0.785%.

With `COC1CC(OC2CCC3(C=O)C(CCC4C3CCC3(C)C(C5=CC(=O)OC5)CCC43O)C2)OC(C)C1O` (stereo not given), the Potency was 252 nM (active).

In the case of `C=CC/C=C\C/C=C\CCCCCCCc1cc(O)cc(O)c1`, the max response is -0.409%.

Regarding `C[N@@+]1(CC2CC2)CC[C@]23c4c5ccc(O)c4O[C@H]2C(=O)CC[C@@]3(O)[C@H]1C5`, the compound was classed as inactive.
